From PubChem BioAssay
In the library only some 3.8% were active in any assay of this set; here they are far more common.
HepG2 tox: qHTS for Inhibitors of TGF-b: Cytotox Counterscreen; 410,000 tested, 0.76% active; Potency, µM (titrated, usually from 46.1 µM), usual class: cytotoxic; HepG2 CAGA-GFP viability, ATP luminescence, 18 h
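CellTiter-Glo luminescence gave cytotoxicity after 18 hours at 37 degrees C. The cells were HepG2 CAGA-GFP in 1% FBS DMEM, stimulated with 500 pg/mL TGF-beta after compound addition. %Activity was normalised to no-cell wells (complete cell-killing) and DMSO (no toxicity), and curves were fitted and classified.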
S2 tox: Viability Counterscreen for Primary qHTS for Inhibitors of ATXN expression. 400,000 tested, 0.49% active. Potency, µM (titrated, usually from 56.7 µM), actives largely listed as cytotoxic. S2 cells (HEK-293 line with an ATXN2-luciferase reporter) viability, CellTiter-Fluor protease fluorescence, 24 h; further: nearly all actives have a fitted effect of over 40% in size
HT1080-NT tox: qHTS for induction of synthetic lethality in tumor cells producing 2HG: qHTS for the HT-1080-NT fibrosarcoma cell line; Potency, µM (top dose mostly 46.1 µM), most hits filed as cytotoxic; 360,000 tested, 1.6% active; HT-1080-NT fibrosarcoma viability, CellTiter-Glo ATP luminescence, 48 h;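 further: NT is the 2HG producing partner of a matched IDH1 knockdown line; nearly all actives have a fitted effect of over 55% in size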
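Viability of the 2HG-overproducing fibrosarcoma line after 48 hours of compound exposure at 37 degrees C was determined by luminescence with CellTiter-Glo, and concentration-effect curves were then fitted and categorized.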
TGFb SMAD3 inh: qHTS for Inhibitors of TGF-b. HepG2 CAGA-GFP TGF-b/SMAD3 reporter, GFP fluorescence, 18 h; TGF-beta stimulated, 500 pg/mL final. Potency, µM (top dose mostly 46.1 µM), actives largely listed as inhibitors. 410,000 tested, 1.2% active. AID 588855, 2011; further: nearly all actives have a fitted effect of over 65% in size
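Read-out: total well GFP (ex488/em500-530) summed from mean per-cell fluorescence. Cells: HEPG2 CAGA-GFP, 1% FBS DMEM, 18 h at 37 degrees C with 500 pg/mL final TGF-beta. Unstimulated wells served as the full-inhibition control; stimulated DMSO wells = 0%.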
HT1080 IDH1KD tx: qHTS for induction of synthetic lethality in tumor cells producing 2HG: qHTS for the HT-1080-IDH1KD cell line; HT-1080 IDH1 knockdown viability, ATP luminescence, 48 h; Potency, µM (titrated, usually from 46.1 µM), actives largely listed as cytotoxic; 360,000 tested, 2% active; AID 686971, 2013
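Cytotoxicity counter-line: IDH1KD HT-1080, 48 h, CellTiter-Glo. Curves classed by r2, magnitude and activity.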
ATXN2 expr inh: Primary qHTS for Inhibitors of ATXN expression. AID 1745845, 2022. 360,000 tested, 0.72% active. Potency, µM (titrated, usually from 57 µM), usual class: inhibitors. HEK-293 ATXN2-luciferase reporter, luminescence, 24 h; further: nearly all actives have a fitted effect of over 55% in size
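ATXN2-luciferase reporter cells (luciferase flanked by upstream and downstream ATXN2 gene portions) were treated 24 h at 37 °C with compounds at up to 57 uM. SteadyGlo luminescence gave expression; GF-AFC fluorescence gave viability.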
Hits are given with their value; – = inactive; ? = inconclusive; · = no result given. The call rests on the fitted dose curve; in most records, active means well fitted curve in the direction sought with a large enough effect; inconclusive means small, poorly fitted or top-dose-only effect, or another doubt; inactive means no such curve, though single readings can be large; an effect the other way counts as inactive or inconclusive.

SMILES	HepG2 tox	S2 tox	HT1080-NT tox	TGFb SMAD3 inh	HT1080 IDH1KD tx	ATXN2 expr inh
CC(=O)Nc1ccc(-c2nc3cc(Cl)ccc3o2)cc1	–	–	–	11µM	–	–
COc1cccc(-c2cnc3c(NC=O)cc(-c4cc(OC)c(OC)c(OC)c4)cn23)c1	–	?	?	–	16.4µM	–
C=CCc1cc(Cl)ccc1OCCOCCNC(C)CC (stereo not drawn)	–	–	16µM	–	?	–
Cc1csc2sc(-c3ccnc(SCC(=O)NCc4ccccc4)n3)c(C)c12	–	–	3.3µM	?	2.3µM	–
CCCCN(CCC(=O)O)c1ccc(/C=C/c2ccnc3ccccc23)cc1	5.62µM	·	·	?	·	·
Nc1ccc(/C=C/c2cc(Cl)nc3ccccc23)cc1	–	·	·	–	·	·
C=C1C=C(C)n2ncc(C(=O)N(CCc3ccccc3)Cc3ccccc3)c2N1	–	·	·	?	·	·
CCC(C)OC(=O)c1[nH]c2c(c1C)C(=O)CC(c1ccc(N(C)C)cc1)C2 (stereo not drawn)	–	?	?	–	23µM	–
Cc1cnc(C(=O)NCc2c(C)ncc3c2CCN(C(=O)/C=C/c2cccs2)C3)cn1	·	–	·	·	·	·
OC(c1cccnc1)c1ccc2c(c1)CN(Cc1cccc3c1OCO3)CCO2 (stereo not drawn)	·	–	·	·	·	·
CCC(=NCCc1c(C)[nH]c2ccccc12)C1=C(O)CC(c2ccccc2)CC1=O (stereo not drawn)	–	?	?	?	8.2µM	–
O=C(N/N=C/c1cc([N+](=O)[O-])ccc1Cl)c1cc(-c2ccccc2)nc2ccccc12	–	–	–	–	–	–
CCOc1ccc(N(Cc2ccc(C(=O)O)cc2)S(=O)(=O)c2ccc(C)cc2)cc1	–	–	?	?	7.3µM	–
COc1ccc(-c2nc(C)c(CCNS(=O)(=O)c3cc(C)c(C)cc3C)s2)cc1	–	?	·	11µM	·	?
C/C(=N\Nc1ccccn1)c1ccc(C(C)C)cc1	–	–	–	12.6µM	–	–
CCOC(=O)[C@H](CCc1ccccc1)N[C@@H](C)C(=O)N1Cc2cc(OC)c(OC)cc2C[C@H]1C(=O)O	·	–	·	·	·	–
COc1ccccc1CCn1cnc(-c2ccc(OC)c(OC)c2)c1C(C)C	·	?	23µM	·	?	–
O=C(c1ccccc1)N1CCN(c2ncnc3c2cnn3-c2ccccc2)CC1	–	–	–	–	–	–
CCOC(=O)C(C)Oc1cccc2c(=O)n(CC(=O)NCc3ccc(F)cc3)ccc12 (stereo not drawn)	–	?	?	–	0.58µM	·
Cc1nc(-c2ccccc2)sc1CCNS(=O)(=O)c1ccc(Br)cc1	–	–	·	11µM	·	?
CC(=O)c1ccc(N2CCN(C(=O)CCC(=O)Nc3ccc4nc(N5CCN(C)CC5)cc(C)c4c3)CC2)cc1	–	–	–	–	23µM	–
CCc1cccc(NC(=O)c2cc3c(=O)n(Cc4ccc(OC)cc4)ccc3nc2C)c1	–	?	·	?	·	–
O=C(COc1cccc(Cl)c1)N1CCC(c2nc3ccccc3s2)CC1	–	?	·	?	·	–
COc1ccc(/C=C/CN2CCC(C(=O)NC(c3ccc(F)cc3)c3ccc4ccccc4n3)CC2)cc1 (stereo not drawn)	–	35µM	16µM	?	10µM	?
O=C(O)[C@@H](O)[C@H](O)[C@H](O)[C@@H](O)C(=O)O (tested in a mixture with another compound)	·	–	·	·	·	·
CC(C)c1ccc2c(c1)C(N1CCN(C)CC1)Cc1cccnc1S2 (stereo not drawn)	–	?	?	–	?	–
CCN1CCN(c2ncnc3c2cnn3-c2cc(Cl)ccc2C)CC1	–	?	·	–	·	–
